Prostate diff: activators of LNCaP prostate cell differentiation, primary screen, flow cytometry side scatter; 4 d; 0.56% of 24,000 active; side scatter shift, % at 10 µM;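 active = side scatter shift above 30%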;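 note: androgen-responsive LNCaP prostate cancer cells in charcoal-stripped serum medium; percent of cells past a gate set so DMSO wells show 10% shift; higher shift means more granular cells and more differentiation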
26S disassembly: inhibitors of ATP-driven 26S proteasome dissociation, primary screen, biochemical, bead-based flow cytometry, GFP-tagged proteasome; anti-FLAG beads, GFP-proteasome disassembly; inhibition of disassembly, % (test concentration not listed); 0.2% of 24,000 active;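 active = inhibition of disassembly above about 33%, limit read from the data; inconclusive = likely self-fluorescent, control bead median signal at least 40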;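 note: plate controls were ATP control with full disassembly for no effect and ATP-gamma-S intact proteasomes for full effect; higher percent means more bead fluorescence retained so stronger block of disassembly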
VLA-4 allo ag: enhancers of LDV-FITC binding to VLA-4 integrin, primary screen, Jurkat cells, flow cytometry; Integrin alpha-4 (Homo sapiens), P13612; activation, % at 10 µM (by protocol); 24,000 tested, under 10 active;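 active = fluorescent ligand binding to cells raised by more than 40% of the manganese-induced maximum; inconclusive = compound's own fluorescence above 85% of the ligand control signal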;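 note: 0% = ligand binding without compound and 100% = manganese-stimulated maximal binding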
QS inhibitor: S. aureus quorum sensing inhibitors, primary screen, RNAIII-GFP reporter, flow cytometry; S. aureus RN6390 RNAIII-GFP reporter, AIP-induced, flow cytometry 3 h; inhibition, % at 2 µM; 0.3% of 24,000 active;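 active = share of bacteria positive for the green fluorescent reporter and its mean brightness both inhibited by 50% or more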;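 note: 0% = AIP-stimulated control and 100% = unstimulated bacteria without AIP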
VLA-4 antagonist: inhibitors of LDV-FITC binding to Mn2+-activated VLA-4, primary screen, Jurkat cells; Integrin alpha-4 (Homo sapiens), P13612; LDV-FITC binding with Mn2+, flow cytometry; 100% = Mn2+-driven binding gain fully reversed; inhibition, % at 10 µM (by protocol); 0.2% of 24,000 active;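 active = inhibition above 50%; inconclusive = compound itself fluorescent, judged against control cell fluorescence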;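 note: 0% = Mn2+ stimulated cells lacking compound and 100% = ligand binding without Mn2+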
Jurkat autofluor: compound autofluorescence on Jurkat cells, primary screen, artefact control for VLA-4 allosteric ligand project, cell-based, flow cytometry | hits give high values; 1 = vehicle-only cell background | fluorescence ratio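 (tested at 10 µM compound in the well)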 | 0.61% of 24,000 active | AID 576, 2007;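 active = fluorescence ratio above 2.44, which is 1 plus 3 SD of all ratios; inconclusive = signal too bright to measure linearly, ratio around 10 or more; inactive = fluorescence ratio below 2.44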;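 note: green fluorescence of cells measured with 488 nm excitation and 530 nm emission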
Numbers without * were called inactive. Sampled rows, rich in hits. Any-hit rate of the full collection: about 1.8%.

Screening CC1CCCN(C(C(=O)Nc2ccc3c(c2)OCO3)c2ccccc2)C1 (stereo not given) returned Prostate diff 13.0, 26S disassembly -4.2, VLA-4 allo ag -7.0, QS inhibitor 99.0*, VLA-4 antagonist 12.0 and Jurkat autofluor 1.05.
For COc1ccc(N(CC(=O)Nc2cccc(OC)c2)S(=O)(=O)c2c(C)nn(C)c2C)cc1 the results were Prostate diff 16.0, 26S disassembly 0.1, VLA-4 allo ag 0.0, QS inhibitor 0.4, VLA-4 antagonist 22.0 and Jurkat autofluor 1.12.
Screening CC(C)Oc1ccc(C(CC(=O)O)NC(=O)C2CCCCC2)cc1 (stereo not given) returned Prostate diff 12.0, 26S disassembly -0.1, VLA-4 allo ag -11.5, QS inhibitor 1.2, VLA-4 antagonist 96.5* and Jurkat autofluor 1.04.
COCCOC(=O)C1=C(C)N=C2SCCC(=O)N2C1c1cccc(Br)c1 (stereo not given) was read as Prostate diff 0.0, 26S disassembly 3.2, VLA-4 allo ag -9.0, QS inhibitor -3.1, VLA-4 antagonist 12.0 and Jurkat autofluor 1.09.
CC(=O)c1c(C)nc(-c2ccc(Cl)cc2)nc1N=CN(C)C was read as Prostate diff 7.0, 26S disassembly 2.2, VLA-4 allo ag inconclusive, QS inhibitor 11.3, VLA-4 antagonist inconclusive and Jurkat autofluor 3.19*.
For C=C(C)C1Cc2c(C)nn(-c3nc(C)cc(C)n3)c2C1 (stereo not given) the results were Prostate diff 10.0, 26S disassembly 2.8, VLA-4 allo ag -20.0, QS inhibitor -1.2, VLA-4 antagonist 54.0* and Jurkat autofluor 1.
For COc1ccc(N(CC(=O)Nc2nc3ccc(C)cc3s2)S(=O)(=O)c2c(C)nn(C)c2C)cc1 the results were Prostate diff 6.0, 26S disassembly 0.6, VLA-4 allo ag -12.0, QS inhibitor 66.5*, VLA-4 antagonist 33.0 and Jurkat autofluor 1.19.
C=CCNC(=O)CN(c1cccc(Br)c1)S(C)(=O)=O was read as Prostate diff 10.0, 26S disassembly -1.3, VLA-4 allo ag -4.0, QS inhibitor -2.9, VLA-4 antagonist -2.5 and Jurkat autofluor 1.03.
O=C(NCCCN1CCOCC1)c1cc(-c2ccc3c(c2)OCO3)nc2ccccc12 was read as Prostate diff 12.0, 26S disassembly 0.6, VLA-4 allo ag 0.0, QS inhibitor -4.5, VLA-4 antagonist 5.0 and Jurkat autofluor 1.08.
For CCOC(=O)c1c(CSc2ccc(C)cc2)oc2ccc(O)cc12 the results were QS inhibitor 0.3.
For O=C(Cc1ccc(-n2cccc2)cc1)N1CCc2ccccc21 the results were Prostate diff 10.0, 26S disassembly 21.2, VLA-4 allo ag inconclusive, QS inhibitor -5.1, VLA-4 antagonist inconclusive and Jurkat autofluor 4.92*.
CC1CCN(C(C(=O)Nc2ccc3c(c2)OCO3)c2ccccc2)CC1 (stereo not given) was read as Prostate diff 14.0, 26S disassembly -1.8, VLA-4 allo ag -6.0, QS inhibitor 15.3, VLA-4 antagonist 3.0 and Jurkat autofluor 1.03.
`CCOc1ccc(-c2cc(C(=O)NCCCN3CCN(CC)CC3)c3ccccc3n2)cc1` gave Prostate diff 37.0*, 26S disassembly -2.1, VLA-4 allo ag 2.0, QS inhibitor -1.2, VLA-4 antagonist -21.0 and Jurkat autofluor 1.09.
For O=C(Cn1cc2c(n1)CCCCC2)N1CCc2ccccc21 the results were Prostate diff 7.0, 26S disassembly -0.8, VLA-4 allo ag 0.0, QS inhibitor 4.2, VLA-4 antagonist -11.0 and Jurkat autofluor 1.03.
For CCN1C(=O)c2ccccc2Sc2ccc(C(=O)NCCN3CCOCC3)cc21 the results were Prostate diff 8.0, 26S disassembly 0.2, VLA-4 allo ag 0.0, QS inhibitor -0.8, VLA-4 antagonist 7.0 and Jurkat autofluor 1.09.
CC1CCCN(C(C(=O)Nc2ccc3c(c2)OCCO3)c2ccccc2)C1 (stereo not given) was read as Prostate diff 14.0, 26S disassembly -1.2, VLA-4 allo ag -6.0, QS inhibitor 98.8*, VLA-4 antagonist 0.0 and Jurkat autofluor 1.01.

Compound activity (PubChem BioAssay)
